TROY NFkB inh: TROY signaling inhibition | Q293 LMP1-TROYcd NF-kB luciferase reporter, 4 h | inhibition, % at 10 µM | hit rate 0.98% among 360,000 | AID 1347056;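 active = compounds whose plate-normalised and pattern-corrected inhibition of the luciferase reporter signal at the single screening dose is 50% or more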
EBV LMP1 NFkB: reduces LMP1-driven NF-kappaB luciferase signal | inhibition, % at 12.5 µM | hit rate 0.69% among 350,000 | LMP1-induced NF-kappaB luciferase reporter cells, luminescence; in the data active = inhibition above about 41%; inconclusive = no clear call, values can overlap the other calls;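 note: 0% = neutral control wells and 100% = reference inhibitor control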
PAX8 inh HTS: inhibitors of PAX8 transcriptional activity in RMG-I cells; RMG-I TPO-luciferase reporter, SteadyGlo, 24 h; inhibition, % at 12.6 µM; hit rate 1.2% among 360,000;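 active = mean replicate inhibition at least 60% with every replicate also reaching 60%; inconclusive = only one of the two criteria is met; inactive = mean below 60% and not all replicates reaching 60%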;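 note: luciferase light reporting Pax8 driven TPO promoter activity; plate controls were median of neutral control wells for no effect and mitoxantrone controls for full effect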
TWEAK-Fn14 inh: TWEAK-Fn14 signaling inhibition. TWEAK-stimulated Fn14 reporter cells, luciferase luminescence, 8 h. inhibition, % at 10 µM. hit rate 2% among 360,000; in the data active = inhibition above about 50%
EWS-Fli block: EWS/Fli transcriptional activity inhibition; A673 NR0B1-luciferase reporter, viability-normalised; inhibition, % at 12.6 µM; hit rate 0.67% among 350,000;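 active = mean inhibition of at least 50% after viability correction, with every replicate also passing that limit; inconclusive = mean reaches 50% but only one of two replicates passes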;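 note: firefly luciferase signal divided by Alamar Blue viability fluorescence both relative to DMSO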
LGR2 inh: blocks bursicon-induced cAMP signaling via Drosophila LGR2; HEK293 LGR2, CRE-luciferase, bursicon-stimulated, 4 h; inhibition, % at 9.99 µM; hit rate 0.35% among 380,000;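 active = drop in luminescence signal, shown as inhibition above about 50% in the replicate tests, limit read from the data, passing the limit was not always enough; inconclusive = probably only some replicates passing the limit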;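 note: agonist challenge used bursicon conditioned medium at about half maximal strength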
Numbers without * were called inactive; ? = inconclusive; . = no result shown. Most compounds without a hit are left out; they make up all but 3.2% or so of the library.

SMILES	TROY NFkB inh	EBV LMP1 NFkB	PAX8 inh HTS	TWEAK-Fn14 inh	EWS-Fli block	LGR2 inh
O=C(N/N=C/c1ccc([N+](=O)[O-])s1)c1ccccc1	-24.6	16.8	19.9	-11.7	63.5*	15.8
C[C@@H]1CN([C@@H](C)CO)C(=O)c2cc(-c3ccc(C#N)cc3)cnc2O[C@@H]1CN(C)C(=O)CC1CC1	.	.	.	.	-8.8	-1.8
CN(C)CC#Cc1ccc([C@H]2[C@@H](CO)N3CCCCN(C(=O)Nc4cc(F)ccc4F)C[C@H]23)cc1	.	.	-19.6	.	5.3	-1.4
N#Cc1ccsc1NC(=O)COC(=O)CCCSc1nc2ccccc2s1	26.4	-13.7	-15.0	30.4	.	.
COc1cccc(C(=O)CSc2nccn2C)c1	-18.4	-6.5	-71.1	86.5*	-74.3	-11.5
COC(=O)c1cc(=O)n(CCc2ccc(OC)cc2)c(=Nc2ccc(F)c(Cl)c2)s1	-12.9	-13.4	1.5	-1.1	25.4	0.3
CC(=O)C(=Cc1ccc(-c2ccccc2)cc1)C(=O)c1ccccc1	11.4	.	-11.7	55.2*	-6.5	8.0
Cn1c(SCC(=O)N/N=C/c2cc([N+](=O)[O-])ccc2O)nnc1-c1ccccc1	11.4	17.8	-4.7	13.5	2.0	6.7
O=C1c2cccc3c(O)ccc(c23)C(=O)N1c1ccc(Cl)cc1	-9.2	60.2*	101.7*	24.1	25.6	-17.6
CO[C@@H]1CN(C)C(=O)c2cc(NC(=O)NC(C)C)ccc2OC[C@@H](C)N(Cc2ccccc2)C[C@H]1C	.	.	14.8	.	4.7	-3.9
CCC(c1nc2ccccc2[nH]1)n1c(C)nc2ccccc21 (stereo not drawn)	.	.	-7.1	.	-2.2	-5.7
CCOc1ccc2nc(NC(=O)c3ccco3)sc2c1	22.8	10.5	5.3	58.7*	24.1	?
C[C@@H]1CCCCO[C@H](CN(C)Cc2ccc(C(F)(F)F)cc2)[C@@H](C)CN([C@H](C)CO)C(=O)c2cc(NC(=O)Nc3ccc(F)cc3)ccc2O1	.	.	-0.7	.	7.4	-0.7
CN(C)c1nc(OCCOC(=O)COc2ccc(Cl)cc2Cl)nc(N(C)C)n1	3.3	6.7	-7.3	4.9	.	.
O=C(C[C@@H]1C[C@H]2c3cc(NS(=O)(=O)c4ccc(F)cc4)ccc3O[C@H]2[C@H](CO)O1)NCc1ccccc1	.	.	47.6	.	-2.1	-8.9
CN1[C@@H]2c3ccc(-c4ccccc4)c(=O)n3C[C@@H]2[C@@H](CO)[C@@H]1C(=O)NC1Cc2ccccc2C1	.	.	27.6	.	1.4	14.6
CC(=O)c1ccc(OCCCC(=O)Nc2ccc(C)c(S(=O)(=O)N3CCCCC3)c2)cc1	35.9	18.1	23.6	51.0*	8.6	-8.3
CCOc1ccc(NC(=O)CCCc2cc(-c3ccc(OCC)cc3)on2)cc1	-6.2	17.7	-22.9	-19.6	.	.
COc1ccccc1/C=N/NC(=O)c1ccc(-c2ccccc2)cc1	12.4	-4.1	-21.0	4.3	.	-4.9
O=C(Nc1nccs1)c1ccccc1[N+](=O)[O-]	-23.7	1.9	62.9*	9.8	-3.6	.
COc1ccc(N2Cc3cccc(C(=O)NC(C)CCc4ccco4)c3C2=O)cc1 (stereo not drawn)	-11.7	46.9*	6.2	0.3	3.7	-20.0
CCCNC(=O)c1ccc2c(=O)c(O)c(-c3ccc(C)cc3)[nH]c2c1	5.0	10.1	49.6	5.7	11.2	15.5
CN1/C(=C\C(=O)COc2ccc3c(c2)OCO3)C(C)(C)c2ccccc21	69.0*	14.0	.	63.7*	.	.
COc1ccc(-c2csc(NC(=O)CSc3nc(SC)ns3)n2)cc1	54.1*	-2.2	-1.0	68.7*	-36.1	9.9
Cc1noc(C)c1NC(=O)N(C)C[C@H]1Oc2cc(C#CCC3CCCC3)ccc2S(=O)(=O)N([C@@H](C)CO)C[C@@H]1C	.	.	66.5*	.	0.5	10.8
SMILES	TROY NFkB inh	EBV LMP1 NFkB	PAX8 inh HTS	TWEAK-Fn14 inh	EWS-Fli block	LGR2 inh
Cc1ccn2c(Nc3ccccc3)c(-c3ccccn3)nc2c1	1.1	58.9*	18.4	22.5	51.9*	8.2
C[C@H]1CCCCO[C@H](CN(C)CC2CCCCC2)[C@@H](C)CN([C@@H](C)CO)C(=O)c2cc(NC(=O)Nc3cccc4ccccc34)ccc2O1	.	.	9.5	.	89.2*	8.9
Cc1ccc(NC(=O)Cc2nnc(SCC(=O)NC3CCCC3)n2C)cc1C	6.8	45.3*	1.9	31.3	1.7	0.1
C[C@H]1CN([C@@H](C)CO)C(=O)c2cccc(NC(=O)NC3CCCCC3)c2O[C@@H]1CN(C)Cc1ccc(C(=O)O)cc1	.	.	5.0	.	.	4.0
Cc1nc(S(=O)(=O)Nc2ccc3c(c2)OCCO3)cn1C	11.5	4.1	-5.8	7.8	-10.3	-7.0
O=C(O)C[C@H]1C[C@H]2c3cc(NC(=O)C4CCC4)ccc3O[C@H]2[C@H](CO)O1	.	.	-8.5	.	4.0	11.5
O=C(Nc1ccc(F)cc1)N[C@H]1CC[C@@H](CCNS(=O)(=O)c2cccc(Cl)c2)O[C@@H]1CO	.	.	14.9	.	13.4	-5.1
O=C(C[C@H]1CC[C@H]2[C@@H](COC[C@@H](O)CN2C(=O)c2ccccc2)O1)NC1Cc2ccccc2C1	.	.	-4.7	.	-9.9	-2.2
C[C@H](CO)N1C[C@H](C)[C@H](CN(C)Cc2ccccn2)Oc2cc(C3=CCCC3)ccc2S1(=O)=O	.	.	-10.3	.	-101.3	-5.4
COc1cccc(NC(=O)N[C@H]2C=C[C@@H](CC(=O)N3CCOCC3)O[C@@H]2CO)c1	.	.	6.3	.	-3.7	-34.0
O=C1NC(=O)C2(CCc3ccccc32)N1 (stereo not drawn)	.	6.0	.	14.9	.	.
Cc1cccc(NC(=O)CC23CC4CC(C2)CC(n2nnc(C)n2)(C4)C3)c1	8.2	3.8	110.7*	-16.8	-9.7	3.5
CC(=O)Cn1nnc(-c2ccc(C(F)(F)F)cc2)n1	-42.5	-3.0	-49.6	-14.5	-45.6	-15.8
Cc1cc(Nc2ccc(C)c(C)c2)c2ccccc2n1	-11.7	9.6	-12.3	-24.8	13.6	13.8
COc1ccc(S(=O)(=O)N2CCC(NC(=O)C3CCCCC3)CC2)cc1	-13.9	46.2*	-2.0	80.4*	5.7	-11.1
O=C(C(Br)=Cc1ccccc1)c1ccccc1	-2.1	-27.9	85.6*	92.9*	58.0*	32.3
C=CCn1c(C)c(C(C)=O)c(N2CCN(C(c3ccccc3)c3ccccc3)CC2)nc1=S	2.4	55.4*	3.7	13.0	14.9	-15.1
COC(=O)c1ccc2nc(-c3ccc(Cl)cc3)c(Cc3ccc(OC)cc3C)n2c1	51.3*	.	-45.2	81.5*	-21.8	-8.9
Cc1c(-c2ccc(Br)cc2)nc2ccccn12	-53.7	-38.0	32.1	-3.5	-90.4	-26.9
COC(=O)c1ccc(-c2nc(O)c(C)s2)cc1	3.0	3.2	-19.1	6.0	5.4	-2.2
COc1ccc(/C=C2/SC(=S)N(CCC(=O)N3CCN(C)CC3)C2=O)cc1	-11.3	-13.0	-53.0	19.9	0.6	-2.4
CC1(C)Cc2ccccc2C(/C(=N\Nc2cccc(Cl)c2)C(N)=O)=N1	27.5	-0.2	30.0	55.6*	.	37.2

Screens as filed in PubChem BioAssay.
